Experimental data: PubChem BioAssay (NCI)
The panel holds about 83,000 compounds, 20% with a hit somewhere; the sample as a whole holds those more often.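 Single-dose data. Exposure time 48 hours. Values below 10 considered active.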 A number with no mark means an inactive call. The source made the active and inactive calls.

The compounds below were run on HCT-116 colon (assay: NCI-60 one-dose screen, 48 h (100 = growth as untreated, 0 = no growth, -100 = all killed)). Details: 10 µM unless noted.
`CCOC(=O)Nc1ccc2c3c(cccc13)-c1ccccc1-2` gave a growth of 16.6%. With `CCCCCCCC[Si](OCC)(OCC)OCC` the growth was 101%. For `COC(=O)[C@H](Cc1cnc[nH]1)NC(=O)[C@@H](NC(=O)Nc1cc(C(F)(F)F)cc(C(F)(F)F)c1)C(C)C`, the growth was -89.5% [100 µM] (active). Compound `CCOC(=O)c1sc(NC(=O)COc2cccc(/C=C3\CCc4cc(OC)ccc4C3=O)c2)nc1C` has a growth of 46.5%. In the case of `NS(=O)(=O)N(c1cc(C(F)(F)F)cc(C(F)(F)F)c1)C1CCN(Cc2ccc(C(F)(F)F)cc2)CC1`, the growth is reported as 2.21% (active). With `CCOC(CNCc1cc(C)c2[nH]c3ccccc3c2c1C)OCC` the growth was 53.5%. `COc1ccc2cc(-c3nc4ccccc4[nH]3)c(=O)oc2c1` showed a growth of 93%. Compound `O=C(O)C1CCN(S(=O)(=O)c2ccc(-c3ccccc3)cc2)CC1` has a growth of 112%. With `CNCCCn1c2c(c3ccc(F)cc3c1=O)C(=O)c1cc(OC)cnc1-2` the growth was -78% (active). With `Oc1c(Cl)cc(Cl)c(Cl)c1Cc1c(O)c(Cl)cc(Cl)c1Cl` the growth was 3.93% (active). Work on `COc1cc(/C=N/NC(=O)c2ccc(C(F)(F)F)nc2Nc2cc(Cl)ccc2C)cc(OC)c1OC` yielded a growth of 99%. In the case of `O=C(Nc1nc2ccc(OC(F)(F)F)cc2s1)c1ccc(F)cc1`, the growth is reported as -28% (active). With `COc1cc(/C(Cl)=C/C=C/C(=O)c2c(C)[n+]([O-])c3ccc(Cl)cc3[n+]2[O-])cc(OC)c1OC` the growth was 2.9% (active). In the case of `COc1ccc2nc(-c3ccc(Cl)cc3)cc(-c3nnc(SCC(=O)Nc4ccc(C(C)=O)cc4)n3-c3ccccc3)c2c1`, the growth is reported as 100%. `CC1Cc2ccccc2N1C(=O)c1ccc(C(=O)c2ccccc2)cc1` (stereo unspecified) was tested, and the growth was 81.1%. `O=C(O)c1ccc(CNS(=O)(=O)c2ccc3ccccc3c2)cc1` gave a growth of 109%. Work on `CCCCNCCCN(CCCC)CCCNCCCC` yielded a growth of 90.9%. `CC(=O)Nc1cc(C(c2ccccc2)c2ccccc2)cc(C(c2ccccc2)c2ccccc2)c1C` was tested, and the growth was 8.02% (active). For `C[C@H]1O[C@@H](O[C@H]2[C@@H](O)C[C@H](O[C@H]3[C@@H](O)C[C@H](O[C@H]4CC[C@]5(C)C6C[C@@H](O)[C@]7(C)[C@@H](C8=CC(=O)OC8)CC[C@]7(O)C6CC[C@@H]5C4)O[C@@H]3C)O[C@@H]2C)C[C@H](O)[C@@H]1O` (stereo partly specified), the growth was -88.7% (active). In the case of `CC[N+](CCCCCCCCCC[N+](CC)(c1ccccn1)c1ccccn1)(c1ccccn1)c1ccccn1`, the growth is reported as 9.06% (active). `NS(=O)(=O)c1ccc(-n2ncc3c(SCc4ccccc4)ncnc32)cc1` was tested, and the growth was 82.7%. Compound `O=C(CN1CCN(c2ccc(Cl)cc2)CC1)N1CCN(c2nnc(-c3ccc(Cl)cc3)c(-c3ccc(Cl)cc3)n2)CC1` has a growth of 47.2%. `Cc1nn(-c2ccccc2)c2nc(N)c(C3=NCCO3)nc12` was tested, and the growth was 95.8%. `C/C(=C\CCc1ccoc1)CC/C=C(\C)CCCN1CCOCC1` was tested, and the growth was 39.2%. `O=C1c2cccc(NCCN=Cc3ccccc3O)c2C(=O)c2c(NCCN=Cc3ccccc3O)cccc21` was tested, and the growth was 7.91% (active). `CCCn1c(N)c(C(=O)CNc2ccc(I)cc2)c(=O)[nH]c1=O` showed a growth of 32.3%.

Each compound was assayed on HCC-2998 colon in the same assay as above. Details: 10 µM unless noted.
`Cc1cc(=O)[nH]c(/C(=N/Nc2ccccc2)C(=O)c2ccc(Cl)cc2)n1` was tested, and the growth was 109%. With `COc1cc(C2=NN(C=O)C(c3cccc(Nc4ccnc5cc(Cl)ccc45)c3)C2)cc(OC)c1OC` (stereo unspecified) the growth was 107%. `Cc1cc(C(=O)Nc2ccc3cc(CN4CCOCC4)ccc3n2)c(C)n1-c1ccccc1` was tested, and the growth was 50.8%. For `O=C(Nc1cccc(Cl)c1)Nc1cccc(Cl)c1`, the growth was 72.6%. For `COc1cc2c(cc1OC)C(=O)/C(=C/c1cccc(OCC(=O)c3ccccc3)c1)C2`, the growth was 111%. `CN(C)c1ccc(-n2nc3ccccc3n2)cc1` showed a growth of 75.3%. `N[C@H](CS)C(=O)O` gave a growth of 112%. `CCOc1cc(/C=C/C(=O)C(C(=O)/C=C/c2ccc(OC(=O)CNc3nnc(C)s3)c(OCC)c2)C(=O)CNc2nnc(C)s2)ccc1OC(=O)CNc1nnc(C)s1` was tested, and the growth was -64.8% (active). For `CC[C@H]1CN2CCc3cc(OC)c(OC)cc3C2C[C@@H]1CC1NCCc2cc(OC)c(OC)cc21` (stereo partly specified), the growth was -47.8% (active). Work on `COc1ccc(N2CCN(CC(=O)N3CCN(c4nnc(-c5ccc(Cl)cc5)c(-c5ccc(Cl)cc5)n4)CC3)CC2)cc1` yielded a growth of 51%. `O=C(COc1ccc(/C=C2\Oc3ccc4ccccc4c3C2=O)cc1)c1ccc(Cl)cc1` gave a growth of 134%. For `Cc1nn(-c2nc3ccccc3s2)c(C)c1Oc1ccccc1O`, the growth was 250%. Work on `CCSc1ncc(Br)c(Sc2nc(N)nc3nc[nH]c23)n1` yielded a growth of 41.4%. `COc1ccc(C2=NN(C=O)C(c3cccc(Nc4ccnc5cc(Cl)ccc45)c3)C2)cc1` (stereo unspecified) showed a growth of 57.8%. For `CCOC(=O)Nc1ccc2c3c(cccc13)-c1ccccc1-2`, the growth was 41.2%. Work on `CCCCCCCC[Si](OCC)(OCC)OCC` yielded a growth of 105%. In the case of `COC(=O)[C@H](Cc1cnc[nH]1)NC(=O)[C@@H](NC(=O)Nc1cc(C(F)(F)F)cc(C(F)(F)F)c1)C(C)C`, the growth is reported as -82.2% [100 µM] (active). For `CCOC(=O)c1sc(NC(=O)COc2cccc(/C=C3\CCc4cc(OC)ccc4C3=O)c2)nc1C`, the growth was 32.3%. For `NS(=O)(=O)N(c1cc(C(F)(F)F)cc(C(F)(F)F)c1)C1CCN(Cc2ccc(C(F)(F)F)cc2)CC1`, the growth was 3.6% (active). With `CCOC(CNCc1cc(C)c2[nH]c3ccccc3c2c1C)OCC` the growth was 45.1%. For `COc1ccc2cc(-c3nc4ccccc4[nH]3)c(=O)oc2c1`, the growth was 78.3%. `O=C(O)C1CCN(S(=O)(=O)c2ccc(-c3ccccc3)cc2)CC1` gave a growth of 93.6%. In the case of `CNCCCn1c2c(c3ccc(F)cc3c1=O)C(=O)c1cc(OC)cnc1-2`, the growth is reported as 8% (active). In the case of `Oc1c(Cl)cc(Cl)c(Cl)c1Cc1c(O)c(Cl)cc(Cl)c1Cl`, the growth is reported as 7.48% (active). For `COc1cc(/C=N/NC(=O)c2ccc(C(F)(F)F)nc2Nc2cc(Cl)ccc2C)cc(OC)c1OC`, the growth was 104%. In the case of `O=C(Nc1nc2ccc(OC(F)(F)F)cc2s1)c1ccc(F)cc1`, the growth is reported as 3.77% (active). For `COc1cc(/C(Cl)=C/C=C/C(=O)c2c(C)[n+]([O-])c3ccc(Cl)cc3[n+]2[O-])cc(OC)c1OC`, the growth was 83.2%. For `COc1ccc2nc(-c3ccc(Cl)cc3)cc(-c3nnc(SCC(=O)Nc4ccc(C(C)=O)cc4)n3-c3ccccc3)c2c1`, the growth was 97.7%. `CC1Cc2ccccc2N1C(=O)c1ccc(C(=O)c2ccccc2)cc1` (stereo unspecified) gave a growth of 127%. For `O=C(O)c1ccc(CNS(=O)(=O)c2ccc3ccccc3c2)cc1`, the growth was 271%. In the case of `CCCCNCCCN(CCCC)CCCNCCCC`, the growth is reported as 103%. Compound `CC(=O)Nc1cc(C(c2ccccc2)c2ccccc2)cc(C(c2ccccc2)c2ccccc2)c1C` has a growth of 64.9%. In the case of `C[C@H]1O[C@@H](O[C@H]2[C@@H](O)C[C@H](O[C@H]3[C@@H](O)C[C@H](O[C@H]4CC[C@]5(C)C6C[C@@H](O)[C@]7(C)[C@@H](C8=CC(=O)OC8)CC[C@]7(O)C6CC[C@@H]5C4)O[C@@H]3C)O[C@@H]2C)C[C@H](O)[C@@H]1O` (stereo partly specified), the growth is reported as -79.1% (active). With `CC[N+](CCCCCCCCCC[N+](CC)(c1ccccn1)c1ccccn1)(c1ccccn1)c1ccccn1` the growth was 13.3%. `NS(=O)(=O)c1ccc(-n2ncc3c(SCc4ccccc4)ncnc32)cc1` gave a growth of 127%. With `O=C(CN1CCN(c2ccc(Cl)cc2)CC1)N1CCN(c2nnc(-c3ccc(Cl)cc3)c(-c3ccc(Cl)cc3)n2)CC1` the growth was 84.9%. In the case of `Cc1nn(-c2ccccc2)c2nc(N)c(C3=NCCO3)nc12`, the growth is reported as 101%. `C/C(=C\CCc1ccoc1)CC/C=C(\C)CCCN1CCOCC1` showed a growth of 62.3%. `O=C1c2cccc(NCCN=Cc3ccccc3O)c2C(=O)c2c(NCCN=Cc3ccccc3O)cccc21` was tested, and the growth was 2.57% (active). For `CCCn1c(N)c(C(=O)CNc2ccc(I)cc2)c(=O)[nH]c1=O`, the growth was 74.2%.
